Reference: the supplement of paper PMC11732987, “Enantioselective OTUD7B fragment discovery through chemoproteomics screening and high-throughput optimisation” (Communications Chemistry, 2025)

Columns and labels:
Assay in all cases: log2 ratio of Biotin-Ahx-Ub-VS probe labelling (fragment/DMSO); higher = less target engagement (more negative = stronger competition), active = hit call of the paper (q ≤ 0.05, log2 ratio ≤ -1)
Details in all cases: compound concentration: 200 uM; treatment time: 3 h
[1] = molecular target: USP34 (UniProt Q70CQ2)
Sequence of USP34 (Q70CQ2 whole entry, the tested form may be a part): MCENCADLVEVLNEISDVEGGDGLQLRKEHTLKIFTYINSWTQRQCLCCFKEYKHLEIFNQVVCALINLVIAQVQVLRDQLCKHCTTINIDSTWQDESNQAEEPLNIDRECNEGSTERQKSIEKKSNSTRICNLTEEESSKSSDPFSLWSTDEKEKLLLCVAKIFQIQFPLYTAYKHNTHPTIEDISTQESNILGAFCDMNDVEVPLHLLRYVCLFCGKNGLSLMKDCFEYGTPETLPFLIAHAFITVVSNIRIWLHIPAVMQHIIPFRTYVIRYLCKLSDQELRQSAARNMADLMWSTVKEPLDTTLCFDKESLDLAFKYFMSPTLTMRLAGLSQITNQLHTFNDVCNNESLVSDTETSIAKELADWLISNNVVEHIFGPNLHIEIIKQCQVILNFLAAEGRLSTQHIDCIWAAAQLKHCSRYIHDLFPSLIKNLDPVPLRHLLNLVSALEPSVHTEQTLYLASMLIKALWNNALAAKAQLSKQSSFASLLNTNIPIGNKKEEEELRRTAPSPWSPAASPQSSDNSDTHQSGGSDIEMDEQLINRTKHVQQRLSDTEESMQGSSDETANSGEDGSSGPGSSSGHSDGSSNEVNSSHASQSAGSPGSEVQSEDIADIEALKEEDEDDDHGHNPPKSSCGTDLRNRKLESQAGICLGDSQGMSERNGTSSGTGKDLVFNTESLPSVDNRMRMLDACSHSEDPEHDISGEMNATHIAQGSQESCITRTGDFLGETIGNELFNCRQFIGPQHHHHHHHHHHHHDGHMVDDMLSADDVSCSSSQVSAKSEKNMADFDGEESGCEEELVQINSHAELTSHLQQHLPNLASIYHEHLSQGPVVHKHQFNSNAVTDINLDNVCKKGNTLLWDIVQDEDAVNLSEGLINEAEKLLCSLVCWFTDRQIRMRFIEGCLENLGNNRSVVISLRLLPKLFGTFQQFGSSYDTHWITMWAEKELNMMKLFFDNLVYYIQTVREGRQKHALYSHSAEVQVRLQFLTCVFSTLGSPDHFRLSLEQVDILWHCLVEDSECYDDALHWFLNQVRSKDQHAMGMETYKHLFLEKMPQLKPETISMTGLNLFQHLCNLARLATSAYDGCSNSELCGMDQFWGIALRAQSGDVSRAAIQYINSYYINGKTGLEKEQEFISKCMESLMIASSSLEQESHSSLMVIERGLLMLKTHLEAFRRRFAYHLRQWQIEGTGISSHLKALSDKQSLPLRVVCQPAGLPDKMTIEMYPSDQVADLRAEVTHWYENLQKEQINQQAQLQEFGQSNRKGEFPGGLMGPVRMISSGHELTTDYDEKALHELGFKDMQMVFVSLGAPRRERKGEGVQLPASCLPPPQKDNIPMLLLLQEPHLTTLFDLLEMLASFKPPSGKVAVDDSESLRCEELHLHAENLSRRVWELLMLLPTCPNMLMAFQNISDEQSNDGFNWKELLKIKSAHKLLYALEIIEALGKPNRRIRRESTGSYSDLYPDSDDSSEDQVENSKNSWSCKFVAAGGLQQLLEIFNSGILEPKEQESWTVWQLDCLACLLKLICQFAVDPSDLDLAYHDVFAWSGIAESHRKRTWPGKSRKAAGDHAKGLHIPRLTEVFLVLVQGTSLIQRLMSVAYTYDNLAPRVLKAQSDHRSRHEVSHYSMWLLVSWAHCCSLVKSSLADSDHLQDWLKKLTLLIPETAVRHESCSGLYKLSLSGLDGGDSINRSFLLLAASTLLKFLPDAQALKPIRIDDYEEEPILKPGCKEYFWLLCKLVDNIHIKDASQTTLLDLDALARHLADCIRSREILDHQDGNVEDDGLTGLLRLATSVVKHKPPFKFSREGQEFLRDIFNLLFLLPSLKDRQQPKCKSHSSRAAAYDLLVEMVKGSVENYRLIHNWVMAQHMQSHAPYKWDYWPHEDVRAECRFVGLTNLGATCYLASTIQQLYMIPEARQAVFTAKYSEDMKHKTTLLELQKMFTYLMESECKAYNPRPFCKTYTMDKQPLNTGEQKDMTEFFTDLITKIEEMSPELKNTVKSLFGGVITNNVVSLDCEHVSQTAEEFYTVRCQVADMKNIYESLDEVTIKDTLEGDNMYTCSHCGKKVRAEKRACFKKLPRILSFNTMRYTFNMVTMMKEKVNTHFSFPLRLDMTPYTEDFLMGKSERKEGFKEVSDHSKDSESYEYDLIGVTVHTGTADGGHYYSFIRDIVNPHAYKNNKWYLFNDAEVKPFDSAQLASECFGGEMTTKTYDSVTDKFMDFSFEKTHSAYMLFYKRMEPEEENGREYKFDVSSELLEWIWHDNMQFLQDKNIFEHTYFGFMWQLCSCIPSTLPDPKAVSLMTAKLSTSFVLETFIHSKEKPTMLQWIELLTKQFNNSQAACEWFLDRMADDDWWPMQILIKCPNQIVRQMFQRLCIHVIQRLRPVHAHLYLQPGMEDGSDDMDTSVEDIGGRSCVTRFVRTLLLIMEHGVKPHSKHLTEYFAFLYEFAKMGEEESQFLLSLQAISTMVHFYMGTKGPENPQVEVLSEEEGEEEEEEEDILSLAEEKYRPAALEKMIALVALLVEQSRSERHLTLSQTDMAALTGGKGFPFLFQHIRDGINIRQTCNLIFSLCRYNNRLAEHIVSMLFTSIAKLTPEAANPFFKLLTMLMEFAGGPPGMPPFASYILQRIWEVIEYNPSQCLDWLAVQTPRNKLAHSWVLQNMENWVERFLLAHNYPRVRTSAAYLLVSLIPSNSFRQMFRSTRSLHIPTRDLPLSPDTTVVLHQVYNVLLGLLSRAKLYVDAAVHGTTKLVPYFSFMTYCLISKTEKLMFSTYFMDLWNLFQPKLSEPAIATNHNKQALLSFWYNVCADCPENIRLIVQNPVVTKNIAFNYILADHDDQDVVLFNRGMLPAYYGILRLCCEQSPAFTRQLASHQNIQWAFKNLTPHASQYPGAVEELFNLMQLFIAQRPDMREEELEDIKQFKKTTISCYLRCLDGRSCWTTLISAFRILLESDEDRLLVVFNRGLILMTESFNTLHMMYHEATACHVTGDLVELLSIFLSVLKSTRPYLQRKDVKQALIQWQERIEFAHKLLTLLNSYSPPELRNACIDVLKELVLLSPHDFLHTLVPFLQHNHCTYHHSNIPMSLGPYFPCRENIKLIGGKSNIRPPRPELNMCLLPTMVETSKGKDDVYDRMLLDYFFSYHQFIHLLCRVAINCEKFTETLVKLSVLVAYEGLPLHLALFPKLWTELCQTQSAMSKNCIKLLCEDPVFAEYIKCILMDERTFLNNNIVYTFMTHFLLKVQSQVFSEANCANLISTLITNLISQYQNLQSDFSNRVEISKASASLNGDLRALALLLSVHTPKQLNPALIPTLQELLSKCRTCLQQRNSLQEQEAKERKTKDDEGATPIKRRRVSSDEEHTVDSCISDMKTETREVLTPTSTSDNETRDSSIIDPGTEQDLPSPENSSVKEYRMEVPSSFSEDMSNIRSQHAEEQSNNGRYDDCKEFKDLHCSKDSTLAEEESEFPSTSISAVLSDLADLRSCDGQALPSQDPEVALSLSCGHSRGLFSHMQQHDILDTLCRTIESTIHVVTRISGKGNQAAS
How it was run: (§1)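 HEK293T lysate (495 µg per sample, in Tris/CHAPS/IGEPAL buffer with protease inhibitors) was exposed in triplicate for 3 h to fragment at 200 µM or to vehicle, then to Biotin-Ahx-Ub-VS at 0.5 µM final for 1 h. Labelled DUBs were enriched on NeutrAvidin, digested with LysC and trypsin, and analysed by diaPASEF LC-MS/MS. Spectronaut label-free quantities were normalised to the global median, and values are average log2 ratios of fragment over vehicle from an unpaired t-test. Only proteins with ≥2 unique peptides were used.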

[2] = molecular target: T1, USP36 (UniProt Q9P275)
T1 sequence (whole entry): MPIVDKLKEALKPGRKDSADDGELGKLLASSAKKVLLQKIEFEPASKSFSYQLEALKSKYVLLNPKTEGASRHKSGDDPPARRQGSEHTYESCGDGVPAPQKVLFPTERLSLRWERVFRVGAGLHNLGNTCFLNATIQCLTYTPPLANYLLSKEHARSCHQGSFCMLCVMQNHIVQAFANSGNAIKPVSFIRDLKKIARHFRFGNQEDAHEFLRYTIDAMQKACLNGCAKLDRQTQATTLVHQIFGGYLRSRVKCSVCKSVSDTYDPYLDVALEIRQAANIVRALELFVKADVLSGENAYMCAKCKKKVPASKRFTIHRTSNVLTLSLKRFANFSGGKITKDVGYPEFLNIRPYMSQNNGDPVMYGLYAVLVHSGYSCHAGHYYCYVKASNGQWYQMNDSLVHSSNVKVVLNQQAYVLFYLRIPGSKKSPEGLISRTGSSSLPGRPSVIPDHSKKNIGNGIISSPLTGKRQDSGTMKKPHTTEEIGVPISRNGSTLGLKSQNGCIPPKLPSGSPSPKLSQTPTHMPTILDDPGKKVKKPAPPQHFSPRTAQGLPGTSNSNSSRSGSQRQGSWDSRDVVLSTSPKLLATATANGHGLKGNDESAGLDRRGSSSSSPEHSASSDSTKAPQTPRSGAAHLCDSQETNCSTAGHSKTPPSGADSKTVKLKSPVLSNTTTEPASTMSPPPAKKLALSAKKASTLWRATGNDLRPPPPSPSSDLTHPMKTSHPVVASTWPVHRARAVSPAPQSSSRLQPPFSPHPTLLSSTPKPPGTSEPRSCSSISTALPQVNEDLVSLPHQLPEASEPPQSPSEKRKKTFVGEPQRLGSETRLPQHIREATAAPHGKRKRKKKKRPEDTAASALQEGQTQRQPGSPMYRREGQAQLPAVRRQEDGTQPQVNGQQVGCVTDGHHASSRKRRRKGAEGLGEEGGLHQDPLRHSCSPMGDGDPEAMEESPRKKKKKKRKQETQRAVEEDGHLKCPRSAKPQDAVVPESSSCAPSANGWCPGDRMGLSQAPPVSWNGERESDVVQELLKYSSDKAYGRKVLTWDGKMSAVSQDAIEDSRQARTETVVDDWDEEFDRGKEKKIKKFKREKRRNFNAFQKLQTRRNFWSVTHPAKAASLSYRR
How it was run: as §1

[3] = molecular target: T2, USP38 (UniProt Q8NB14)
T2 sequence (whole entry): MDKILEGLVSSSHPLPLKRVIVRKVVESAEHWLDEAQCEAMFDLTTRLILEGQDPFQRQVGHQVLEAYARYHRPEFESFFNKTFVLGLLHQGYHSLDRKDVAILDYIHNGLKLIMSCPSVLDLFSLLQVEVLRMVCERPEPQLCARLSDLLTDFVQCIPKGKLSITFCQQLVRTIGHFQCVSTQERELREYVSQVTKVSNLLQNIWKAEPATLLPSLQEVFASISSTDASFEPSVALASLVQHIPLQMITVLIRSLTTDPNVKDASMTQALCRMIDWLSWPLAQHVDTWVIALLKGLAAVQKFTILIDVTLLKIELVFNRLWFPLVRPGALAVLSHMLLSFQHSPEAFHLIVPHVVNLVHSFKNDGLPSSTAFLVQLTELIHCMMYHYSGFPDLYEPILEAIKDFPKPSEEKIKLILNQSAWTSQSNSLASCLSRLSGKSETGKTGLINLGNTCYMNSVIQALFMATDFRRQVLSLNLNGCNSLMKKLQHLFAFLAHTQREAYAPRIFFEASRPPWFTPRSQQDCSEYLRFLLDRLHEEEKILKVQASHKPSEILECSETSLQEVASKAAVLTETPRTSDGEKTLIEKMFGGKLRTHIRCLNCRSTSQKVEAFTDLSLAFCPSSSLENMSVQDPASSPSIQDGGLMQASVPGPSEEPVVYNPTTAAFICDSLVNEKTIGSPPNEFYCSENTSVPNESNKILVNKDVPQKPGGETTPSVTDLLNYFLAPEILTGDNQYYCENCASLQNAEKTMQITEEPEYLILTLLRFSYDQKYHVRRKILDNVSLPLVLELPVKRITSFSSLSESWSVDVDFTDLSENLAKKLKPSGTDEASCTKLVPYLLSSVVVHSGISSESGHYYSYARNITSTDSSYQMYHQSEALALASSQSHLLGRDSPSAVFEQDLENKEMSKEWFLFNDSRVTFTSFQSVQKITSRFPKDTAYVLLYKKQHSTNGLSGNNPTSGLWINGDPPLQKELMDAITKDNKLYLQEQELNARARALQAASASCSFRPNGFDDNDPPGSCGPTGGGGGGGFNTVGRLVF
How it was run: as §1

[4] = molecular target: T3, USP39 (UniProt Q53GS9)
T3 sequence (whole entry): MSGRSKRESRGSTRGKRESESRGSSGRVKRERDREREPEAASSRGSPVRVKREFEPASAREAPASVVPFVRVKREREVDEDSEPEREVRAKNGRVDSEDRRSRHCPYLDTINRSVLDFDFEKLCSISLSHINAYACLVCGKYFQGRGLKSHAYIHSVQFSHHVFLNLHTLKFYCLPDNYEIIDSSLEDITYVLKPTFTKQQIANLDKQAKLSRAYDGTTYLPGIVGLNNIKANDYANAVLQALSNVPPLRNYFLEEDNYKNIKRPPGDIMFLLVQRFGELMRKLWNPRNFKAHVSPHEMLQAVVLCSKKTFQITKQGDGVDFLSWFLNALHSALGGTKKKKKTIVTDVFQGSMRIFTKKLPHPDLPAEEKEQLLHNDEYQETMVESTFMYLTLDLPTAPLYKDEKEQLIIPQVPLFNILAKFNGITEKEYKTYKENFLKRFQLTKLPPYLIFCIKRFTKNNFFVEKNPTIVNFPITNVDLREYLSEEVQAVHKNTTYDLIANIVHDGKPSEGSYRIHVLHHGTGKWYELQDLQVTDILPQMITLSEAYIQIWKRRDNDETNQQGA
How it was run: as §1

[5] = molecular target: T4, USP4 (UniProt Q13107)
T4 sequence (whole entry): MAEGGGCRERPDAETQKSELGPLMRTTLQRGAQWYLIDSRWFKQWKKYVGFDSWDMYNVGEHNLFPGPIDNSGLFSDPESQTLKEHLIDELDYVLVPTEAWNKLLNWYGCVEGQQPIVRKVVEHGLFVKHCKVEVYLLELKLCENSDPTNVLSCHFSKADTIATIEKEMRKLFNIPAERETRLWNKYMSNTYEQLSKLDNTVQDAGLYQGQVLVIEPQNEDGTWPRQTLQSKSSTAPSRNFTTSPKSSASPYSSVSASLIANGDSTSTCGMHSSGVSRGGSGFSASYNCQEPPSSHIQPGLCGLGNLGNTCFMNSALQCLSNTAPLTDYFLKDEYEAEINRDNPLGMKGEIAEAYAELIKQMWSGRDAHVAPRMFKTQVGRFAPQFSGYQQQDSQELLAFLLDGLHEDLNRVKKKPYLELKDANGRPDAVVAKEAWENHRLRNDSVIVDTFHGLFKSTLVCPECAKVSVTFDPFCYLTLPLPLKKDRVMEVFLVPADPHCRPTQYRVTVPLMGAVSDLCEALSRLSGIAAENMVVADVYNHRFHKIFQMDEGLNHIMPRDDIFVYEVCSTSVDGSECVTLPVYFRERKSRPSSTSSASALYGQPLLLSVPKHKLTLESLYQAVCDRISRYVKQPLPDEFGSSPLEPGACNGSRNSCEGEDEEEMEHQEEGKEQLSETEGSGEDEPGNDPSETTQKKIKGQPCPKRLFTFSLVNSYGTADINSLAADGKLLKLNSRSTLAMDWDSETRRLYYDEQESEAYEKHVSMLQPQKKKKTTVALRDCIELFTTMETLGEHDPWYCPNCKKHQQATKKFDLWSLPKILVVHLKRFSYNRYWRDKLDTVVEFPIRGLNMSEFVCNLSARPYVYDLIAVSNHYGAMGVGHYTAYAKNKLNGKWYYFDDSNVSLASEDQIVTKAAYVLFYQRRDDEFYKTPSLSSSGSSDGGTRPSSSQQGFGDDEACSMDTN
How it was run: as §1

Measured: log2 ratio of Biotin-Ahx-Ub-VS probe labelling

O=C(CCl)N1CCN(c2nc3ccccc3o2)CC1
inactive: [1] -0.0431 | [2] -0.047 | [3] -0.41 | [4] -0.00936 | [5] -0.445
